# The sample as a whole holds a higher share of the strongest signals than the screen did.
# Tests used:
# Assay in all cases: glycan array binding signal (z-score within array); higher = stronger binding
# Details in all cases: glycan notation: IUPAC condensed, linker removed
# [1] = molecular target: Fuc(a1-2)Gal(b1-3)GalNAc(b1-3)Gal(a1-4)Gal(b1-4)Glc
# Outline: (§1)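 Glycan array data were curated from 3228 arrays in the Consortium for Functional Glycomics database and kept only where the protein sequence was available. Glycan names were converted to IUPAC-condensed notation, and columns mapping to the same glycan were averaged. The binding signal is a within-array Z-score, averaged across arrays of the same protein sequence at different concentrations or buffers and across linkers. Negative Z-scores can be read as non-binding.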
# [2] = molecular target: Fuc(a1-2)Gal(b1-4)GlcNAc(b1-2)Man
# Outline: as §1
# [3] = molecular target: Fuc(a1-2)Gal(b1-4)GlcNAc(b1-3)[Fuc(a1-2)Gal(b1-4)GlcNAc(b1-6)]GalNAc
# Outline: as §1
# [4] = molecular target: Fuc(a1-2)Gal(b1-4)[Fuc(a1-3)]GlcNAc(b1-3)Gal(b1-4)[Fuc(a1-3)]GlcNAc(b1-3)Gal(b1-4)[Fuc(a1-3)]GlcNAc
# Outline: as §1
# [5] = molecular target: Fuc(a1-2)[Gal(a1-3)]Gal(b1-3)GalNAc
# Outline: as §1
# [6] = molecular target: Fuc(a1-2)[Gal(a1-3)]Gal(b1-3)GlcNAc(b1-3)GalNAc
# Outline: as §1
# [7] = molecular target: Fuc(a1-2)[Gal(a1-3)]Gal(b1-4)GlcNAc(b1-3)[Fuc(a1-2)[Gal(a1-3)]Gal(b1-4)GlcNAc(b1-6)]GalNAc
# Outline: as §1
# [8] = molecular target: Fuc(a1-2)[Gal(a1-3)]Gal(b1-4)GlcNAc(b1-6)GalNAc
# Outline: as §1
# [9] = molecular target: Fuc(a1-2)[GalNAc(a1-3)]Gal(b1-3)GalNAc(a1-3)[Fuc(a1-2)]Gal(b1-4)GlcNAc
# Outline: as §1
# [10] = molecular target: Fuc(a1-2)[GalNAc(a1-3)]Gal(b1-4)[Fuc(a1-3)]GlcNAc(b1-3)GalNAc
# Outline: as §1
# [11] = molecular target: Fuc(a1-4)GlcNAc
# Outline: as §1
# [12] = molecular target: Gal(a1-3)Gal(b1-3)GlcNAc(b1-6)GalNAc
# Outline: as §1
# [13] = molecular target: Gal(a1-3)Gal(b1-4)GlcNAc(b1-2)Man(a1-3)[Gal(a1-3)Gal(b1-4)GlcNAc(b1-2)Man(a1-6)]Man(b1-4)GlcNAc(b1-4)GlcNAc
# Outline: as §1
# [14] = molecular target: Gal(b1-2)Gal
# Outline: as §1
# [15] = molecular target: Gal(b1-3)GalNAc(b1-4)Gal(b1-4)Glc
# Outline: as §1
# [16] = molecular target: Gal(b1-3)GlcNAc(b1-2)Man
# Outline: as §1
# [17] = molecular target: Gal(b1-3)GlcNAc(b1-3)Gal(b1-4)GlcNAc(b1-3)Gal(b1-4)GlcNAc(b1-2)[Gal(b1-3)GlcNAc(b1-3)Gal(b1-4)GlcNAc(b1-3)Gal(b1-4)GlcNAc(b1-6)]Man(a1-6)[Gal(b1-3)GlcNAc(b1-3)Gal(b1-4)GlcNAc(b1-3)Gal(b1-4)GlcNAc(b1-2)Man(a1-3)]Man(b1-4)GlcNAc(b1-4)[Fuc(a1-6)]GlcNAc
# Outline: as §1
# [18] = molecular target: Gal(b1-3)GlcNAc(b1-3)Gal(b1-4)GlcNAc(b1-6)[Gal(b1-3)GlcNAc(b1-3)]Gal(b1-4)Glc
# Outline: as §1
# [19] = molecular target: Gal(b1-3)[Fuc(a1-4)]GlcNAc
# Outline: as §1
# [20] = molecular target: Gal(b1-4)GlcNAc(b1-2)Man(a1-3)[Gal(b1-4)GlcNAc(b1-2)Man(a1-6)][Gal(b1-4)GlcNAc(b1-4)]Man(b1-4)GlcNAc(b1-4)[Fuc(a1-6)]GlcNAc
# Outline: as §1
# [21] = molecular target: Gal(b1-4)GlcNAc(b1-2)Man(a1-3)[GlcNAc(b1-4)][Gal(b1-4)GlcNAc(b1-2)Man(a1-6)]Man(b1-4)GlcNAc(b1-4)GlcNAc
# Outline: as §1
# [22] = molecular target: Gal(b1-4)GlcNAc(b1-2)Man(a1-6)[GlcNAc(b1-2)Man(a1-3)]Man(b1-4)GlcNAc(b1-4)GlcNAc
# Outline: as §1
# [23] = molecular target: Gal(b1-4)GlcNAc(b1-2)Man(a1-6)[Man(a1-3)]Man(b1-4)GlcNAc(b1-4)GlcNAc
# Outline: as §1
# [24] = molecular target: Gal(b1-4)GlcNAc(b1-2)[Gal(b1-4)GlcNAc(b1-6)]Man(a1-6)[Gal(b1-4)GlcNAc(b1-2)Man(a1-3)]Man(b1-4)GlcNAc(b1-4)[Fuc(a1-6)]GlcNAc
# Outline: as §1
# [25] = molecular target: Gal(b1-4)GlcNAc(b1-3)Gal(b1-4)GlcNAc(b1-2)[Gal(b1-4)GlcNAc(b1-3)Gal(b1-4)GlcNAc(b1-6)]Man(a1-6)[Gal(b1-4)GlcNAc(b1-3)Gal(b1-4)GlcNAc(b1-2)Man(a1-3)]Man(b1-4)GlcNAc(b1-4)GlcNAc
# Outline: as §1
# [26] = molecular target: Gal(b1-4)GlcNAc(b1-3)Gal(b1-4)GlcNAc(b1-3)Gal(b1-4)GlcNAc(b1-3)Gal(b1-4)GlcNAc(b1-2)Man(a1-3)[Gal(b1-4)GlcNAc(b1-3)Gal(b1-4)GlcNAc(b1-3)Gal(b1-4)GlcNAc(b1-3)Gal(b1-4)GlcNAc(b1-2)Man(a1-6)]Man(b1-4)GlcNAc(b1-4)[Fuc(a1-6)]GlcNAc
# Outline: as §1
# [27] = molecular target: Gal(b1-4)GlcNAc(b1-3)Gal(b1-4)GlcNAc(b1-3)Gal(b1-4)GlcNAc(b1-3)Gal(b1-4)GlcNAc(b1-3)Gal(b1-4)GlcNAc(b1-2)Man(a1-3)[Gal(b1-4)GlcNAc(b1-3)Gal(b1-4)GlcNAc(b1-3)Gal(b1-4)GlcNAc(b1-3)Gal(b1-4)GlcNAc(b1-3)Gal(b1-4)GlcNAc(b1-2)Man(a1-6)]Man(b1-4)GlcNAc(b1-4)GlcNAc
# Outline: as §1
# [28] = molecular target: Gal(b1-4)GlcNAc(b1-3)Gal(b1-4)GlcNAc(b1-3)[Gal(b1-4)GlcNAc(b1-3)Gal(b1-4)GlcNAc(b1-6)]GalNAc
# Outline: as §1
# [29] = molecular target: Gal(b1-4)GlcNAc(b1-3)[Gal(b1-4)GlcNAc(b1-6)]Gal(b1-4)GlcNAc
# Outline: as §1
# [30] = molecular target: GalNAc(a1-3)Gal
# Outline: as §1
# [31] = molecular target: GlcNAc(b1-2)Gal(b1-3)GalNAc
# Outline: as §1
# [32] = molecular target: Man(a1-3)[Man(a1-6)]Man(a1-6)[Man(a1-2)Man(a1-3)]Man(b1-4)GlcNAc(b1-4)GlcNAc
# Outline: as §1
# [33] = molecular target: Man(a1-3)[Man(a1-6)]Man(a1-6)[Man(a1-3)]Man
# Outline: as §1
# [34] = molecular target: Neu5Ac(a2-3)Gal(b1-3)GlcNAc(b1-2)Man(a1-3)[Neu5Ac(a2-3)Gal(b1-3)GlcNAc(b1-2)Man(a1-6)]Man(b1-4)GlcNAc(b1-4)GlcNAc
# Outline: as §1
# [35] = molecular target: Neu5Ac(a2-3)Gal(b1-4)Glc
# Outline: as §1
# [36] = molecular target: Neu5Ac(a2-3)Gal(b1-4)GlcNAc(b1-2)Man
# Outline: as §1
# [37] = molecular target: Neu5Ac(a2-3)Gal(b1-4)GlcNAc(b1-2)[Neu5Ac(a2-3)Gal(b1-4)GlcNAc(b1-4)]Man(a1-3)[GlcNAc(b1-4)][Neu5Ac(a2-3)Gal(b1-4)GlcNAc(b1-2)[Neu5Ac(a2-3)Gal(b1-4)GlcNAc(b1-6)]Man(a1-6)]Man(b1-4)GlcNAc(b1-4)GlcNAc
# Outline: as §1
# [38] = molecular target: Neu5Ac(a2-3)Gal(b1-4)GlcNAc(b1-2)[Neu5Ac(a2-3)Gal(b1-4)GlcNAc(b1-4)]Man(a1-3)[GlcNAc(b1-4)][Neu5Ac(a2-3)Gal(b1-4)GlcNAc(b1-4)Man(a1-6)]Man(b1-4)GlcNAc(b1-4)GlcNAc
# Outline: as §1
# [39] = molecular target: Neu5Ac(a2-3)Gal(b1-4)[Fuc(a1-3)]GlcNAc(b1-2)Man
# Outline: as §1
# [40] = molecular target: Neu5Ac(a2-3)[Neu5Ac(a2-6)]GalNAc
# Outline: as §1
# [41] = molecular target: Neu5Ac(a2-6)Gal(b1-4)GlcNAc(b1-2)Man(a1-3)Man(b1-4)GlcNAc(b1-4)GlcNAc
# Outline: as §1
# [42] = molecular target: Neu5Ac(a2-6)GalNAc(b1-4)GlcNAc
# Outline: as §1
# [43] = molecular target: Neu5Ac(a2-8)Neu5Ac
# Outline: as §1
# [44] = molecular target: Neu5Ac(a2-8)Neu5Ac(a2-3)Gal(b1-4)GlcNAc
# Outline: as §1
# [45] = molecular target: Neu5Ac(a2-8)Neu5Ac(a2-8)Neu5Ac(a2-3)[GalNAc(b1-4)]Gal(b1-4)Glc
# Outline: as §1
# [46] = molecular target: Neu5Gc(a2-3)Gal(b1-4)Glc
# Outline: as §1
# [47] = molecular target: Neu5Gc(a2-3)Gal(b1-4)GlcNAc(b1-3)Gal(b1-4)GlcNAc(b1-2)Man(a1-3)[Neu5Gc(a2-3)Gal(b1-4)GlcNAc(b1-3)Gal(b1-4)GlcNAc(b1-2)Man(a1-6)]Man(b1-4)GlcNAc(b1-4)GlcNAc
# Outline: as §1
# [48] = molecular target: Neu5Gc(a2-6)GalNAc
# Outline: as §1
binder,measurement,setting,value
Na-CTL-1 (Necator americanus) (protein) MQRSFLLLLVVLAGAWAVNTTIPLKLMGGFTPMKYQCVGRVSDIWADVLFLIESSDMITKSGFRQVIAFITATTKKMTIGQDEKQTRVGFITYGEEAKLIYDLDHWRSTEKLSDLVQKIPYVKSSGTNIAAAIALANKVFNSPTHRPNVPKVMVIVANGLKKGSQNPIPVATAFKDFGGIIITIEYTQYDNIQVPILKKIASEGYNIRSNDEDFSVRTLTNMLLQANCFCPDHYVPFRVNNPEFGCFVTAKIPSMWRDAAEMCRAVEEGKLVKVENEEKAAFIMKLVGPKKEAWIGLRYYGNKFQWTDGTKLNADDFNLWPEDIKELNGPHCVSMYQDQKDKKYYWRAGKCLEDMRYVCEVQPCSASNYCSEPVFMYRQKHRALLPAPPPPPN,glycan array binding signal (z-score),[1],-0.262
same,glycan array binding signal (z-score),[2],0.123
same,glycan array binding signal (z-score),[3],-0.753
same,glycan array binding signal (z-score),[4],-0.334
same,glycan array binding signal (z-score),[5],-0.176
same,glycan array binding signal (z-score),[6],-0.06
same,glycan array binding signal (z-score),[7],2.8
same,glycan array binding signal (z-score),[8],-0.539
same,glycan array binding signal (z-score),[9],-0.489
same,glycan array binding signal (z-score),[10],14.8
same,glycan array binding signal (z-score),[11],13.6
same,glycan array binding signal (z-score),[12],-0.267
same,glycan array binding signal (z-score),[13],0.692
same,glycan array binding signal (z-score),[14],-0.582
same,glycan array binding signal (z-score),[15],-0.243
same,glycan array binding signal (z-score),[16],-0.258
same,glycan array binding signal (z-score),[17],1.66
same,glycan array binding signal (z-score),[18],-0.326
same,glycan array binding signal (z-score),[19],-0.259
same,glycan array binding signal (z-score),[20],-0.149
same,glycan array binding signal (z-score),[21],0.121
same,glycan array binding signal (z-score),[22],-0.602
same,glycan array binding signal (z-score),[23],3.16
same,glycan array binding signal (z-score),[24],0.921
same,glycan array binding signal (z-score),[25],2.03
same,glycan array binding signal (z-score),[26],2.87
same,glycan array binding signal (z-score),[27],0.78
same,glycan array binding signal (z-score),[28],-0.05
same,glycan array binding signal (z-score),[29],-0.557
same,glycan array binding signal (z-score),[30],-0.696
Epa3to2 (Candida glabrata) (protein) MGSSHHHHHHSSGLVPRGSHMKRELSSQNPFGYPIGCSPQDVAIIPGLTMELYSYPIVSGTPPNCYDASYVDPEYPRTGYLKRKMVGKSTGVTGNLNYKYSVEKACMVKYGNLPAGYNYNEPLTVSNFTMILYGYFKAQTTGLHTFFVNADDLLYINFGAGNAFDCCKREDSKTKLGEYVAYDIWHVDSSKNKVSLFLEKDLYYPIRMFFNNRDNNSSLDLSFSVNGATDQISDFSGYLYSVPDQPDTCPAHIGYDTTCR,glycan array binding signal (z-score),[31],-1.16
same,glycan array binding signal (z-score),[32],3.92
same,glycan array binding signal (z-score),[33],0.52
same,glycan array binding signal (z-score),[34],-0.658
same,glycan array binding signal (z-score),[35],7.38
same,glycan array binding signal (z-score),[36],2.24
same,glycan array binding signal (z-score),[37],1.37
same,glycan array binding signal (z-score),[38],-0.302
same,glycan array binding signal (z-score),[39],-0.793
same,glycan array binding signal (z-score),[40],-1.13
same,glycan array binding signal (z-score),[41],2.19
same,glycan array binding signal (z-score),[42],-0.698
same,glycan array binding signal (z-score),[43],1.01
same,glycan array binding signal (z-score),[44],0.968
same,glycan array binding signal (z-score),[45],0.534
same,glycan array binding signal (z-score),[46],0.038
same,glycan array binding signal (z-score),[47],-0.277
same,glycan array binding signal (z-score),[48],2.12
